In the supplement of paper PMC12350171:
Counter-ions that a name gives are not always drawn.

Legend:
Settings in all cases: 20 µM
[1] = tested on: Salmonella enterica typhimurium; assay: growth AUC normalised to DMSO control (fraction of control); higher = less growth inhibition, active = hit call of the paper
Method in brief: (§1)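 Three biological replicates were carried out, with OD578 read hourly for 24 h. Before inoculation at a starting OD578 of 0.01, pathogens were passaged anaerobically twice; plates were pre-reduced mGAM containing 20 μM compound and 1% DMSO, sealed with breathable membranes, and the Haemophilus parainfluenzae medium carried added hemin and NAD. Area under each growth curve was calculated by the trapezoidal rule up to the exponential-to-stationary transition and normalised to DMSO controls on the same plate.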

Shigella flexneri = assay: as above
Method in brief: as §1

Vibrio cholerae = assay: as above
Method in brief: as §1

[2] = tested on: Yersinia pseudotuberculosis; assay: as above
Method in brief: as §1

P. vulgatus RND KO = assay: growth AUC normalised to DMSO control (median) (fraction of control); higher = less growth inhibition, active = hit call of the paper
Method in brief: (§2)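 Strains were passaged twice overnight without oxygen, then grown in mGAM in 96-well plates with each approved-drug library compound at 20 μM and 1% DMSO, starting at OD578 0.01. OD578 was read hourly for 24 h inside an anaerobic incubator. Curves were truncated at entry into stationary phase, and the trapezoidal-rule area under the curve was normalised to same-plate vehicle wells. The value is the median across three biological replicates.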

P. vulgatus WT = assay: as above
Method in brief: as §2

[3] = tested on: S. enterica typhimurium WT; assay: as above
Method in brief: as §2

[4] = tested on: S. enterica typhimurium tolC KO; assay: as above
Method in brief: as §2

Measured: growth AUC normalised to DMSO control
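Wherever growth AUC normalised to DMSO control (median) is given: active when median AUC fell below 0.1.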

CCCCCN(CCCCC)C(=O)C(CCC(=O)O)NC(=O)c1ccc(Cl)c(Cl)c1 (stereo not given) [Lorglumide sodium salt]
inactive: [1] 1 | Shigella flexneri 0.965 | Vibrio cholerae 0.986 | [2] 1.01 | P. vulgatus RND KO 0.947 | P. vulgatus WT 0.959 | [3] 1 | [4] 0.991

CC(C)NC[C@H](O)COc1ccc(CC(N)=O)cc1 [(S,-) Atenolol]
inactive: [1] 0.988 | Shigella flexneri 0.972 | Vibrio cholerae 0.996 | [2] 1.02 | P. vulgatus RND KO 0.985 | P. vulgatus WT 0.963 | [3] 0.987 | [4] 0.989

Cc1cc(NC(=O)C2=C(O)c3ccccc3S(=O)(=O)N2C)no1 [Isoxicam]
inactive: [1] 0.982 | Shigella flexneri 0.974 | Vibrio cholerae 0.901 | [2] 0.984 | P. vulgatus RND KO 0.979 | P. vulgatus WT 0.975 | [3] 0.991 | [4] 0.993

CN(C)CCn1nnnc1SCC1=C(C(=O)O)N2C(=O)[C@@H](NC(=O)Cc3csc(N)n3)[C@H]2SC1 [Cefotiam hydrochloride]
active: [1] 0.0032 | Shigella flexneri 0.0159 | Vibrio cholerae 0.0593 | [2] 0.03 | P. vulgatus RND KO 0.0136 | P. vulgatus WT 0.00849 | [3] 0.00304 | [4] 0.00289

CC(CN(C)C)C(C)(O)Cc1ccc(Cl)cc1 (stereo not given) [Clobutinol hydrochloride]
inactive: [1] 0.999 | Shigella flexneri 0.98 | Vibrio cholerae 0.987 | [2] 0.993 | P. vulgatus RND KO 0.999 | P. vulgatus WT 1.03 | [3] 1.01 | [4] 0.994

CCCCNc1ccc(C(=O)OCCN(C)C)cc1 [Tetracaine hydrochloride]
inactive: [1] 1.01 | Shigella flexneri 1.01 | Vibrio cholerae 1.01 | [2] 1 | P. vulgatus RND KO 1.04 | P. vulgatus WT 1.07 | [3] 0.999 | [4] 0.993

Nc1nnc(-c2cccc(Cl)c2Cl)c(N)n1 [Lamotrigine]
inactive: [1] 0.963 | Shigella flexneri 0.933 | Vibrio cholerae 1.03 | [2] 1.01 | P. vulgatus RND KO 0.95 | P. vulgatus WT 0.986 | [3] 0.957 | [4] 0.962

CC(NCCc1ccc(O)cc1)C(O)c1ccc(O)cc1 (stereo not given) [Ritodrine hydrochloride]
inactive: [1] 1.01 | Shigella flexneri 1.02 | Vibrio cholerae 0.999 | [2] 1 | P. vulgatus RND KO 1 | P. vulgatus WT 1.01 | [3] 1 | [4] 0.997

Cc1cc(C)nc(NS(=O)(=O)c2ccc(N)cc2)n1 [Sulfamethazine sodium salt]
inactive: [1] 0.985 | Shigella flexneri 0.986 | Vibrio cholerae 0.982 | [2] 1.01 | P. vulgatus RND KO 0.996 | P. vulgatus WT 0.988 | [3] 0.992 | [4] 1.01

CCCc1cc(=O)[nH]c(=S)[nH]1 [Propylthiouracil]
inactive: [1] 0.987 | Shigella flexneri 0.991 | Vibrio cholerae 1 | [2] 0.993 | P. vulgatus RND KO 1.02 | P. vulgatus WT 1.05 | [3] 1.01 | [4] 0.996

COc1nc(C)nc(Cl)c1NC1=NCCN1 [Moxonidine]
inactive: [1] 1.01 | Shigella flexneri 1.03 | Vibrio cholerae 1.04 | [2] 1.02 | P. vulgatus RND KO 0.994 | P. vulgatus WT 0.995 | [3] 1 | [4] 0.999

CNC(=O)c1c(I)c(C(=O)NCC(=O)Nc2c(I)c(C(=O)O)c(I)c(C(=O)NCCO)c2I)c(I)c(N(C)C(C)=O)c1I [Ioxaglic acid]
inactive: [1] 0.968 | Shigella flexneri 0.993 | Vibrio cholerae 1.01 | [2] 0.964 | P. vulgatus RND KO 1.01 | P. vulgatus WT 1 | [3] 0.997 | [4] 0.994

COc1ccccc1OCC(O)CN1CCN(CC(=O)Nc2c(C)cccc2C)CC1 (stereo not given) [Ranolazine]
inactive: [1] 1 | Shigella flexneri 1 | Vibrio cholerae 1.01 | [2] 1.01 | P. vulgatus RND KO 0.994 | P. vulgatus WT 1 | [3] 0.998 | [4] 0.998

CCCC(CCC)C(=O)O [Valproic acid]
inactive: [1] 1.01 | Shigella flexneri 1.02 | Vibrio cholerae 1.05 | [2] 1.01 | P. vulgatus RND KO 1.06 | P. vulgatus WT 1.07 | [3] 1 | [4] 1.01

CN1CCCCC1CCN1c2ccccc2Sc2ccc([S+](C)[O-])cc21 (stereo not given) [Mesoridazine besylate]
inactive: [1] 0.993 | Shigella flexneri 0.978 | Vibrio cholerae 0.949 | [2] 1.01 | P. vulgatus RND KO 0.941 | P. vulgatus WT 0.885 | [3] 0.997 | [4] 0.944

COc1ccccc1OCC(O)COC(N)=O (stereo not given) [Methocarbamol]
inactive: [1] 0.986 | Shigella flexneri 0.981 | Vibrio cholerae 0.94 | [2] 0.979 | P. vulgatus RND KO 0.993 | P. vulgatus WT 1.03 | [3] 1 | [4] 1

CN1CCc2cccc3c2[C@H]1Cc1ccc(O)c(O)c1-3 [R(-) Apomorphine hydrochloride hemihydrate]
inactive: [1] 0.999 | Shigella flexneri 1 | Vibrio cholerae 1.01 | [2] 1.02 | P. vulgatus RND KO 1.02 | P. vulgatus WT 1.05 | [3] 1.01 | [4] 0.983

NCC[C@H](O)C(=O)N[C@@H]1C[C@H](N)[C@@H](O[C@H]2O[C@H](CN)[C@@H](O)[C@H](O)[C@H]2O)[C@H](O)[C@H]1O[C@H]1O[C@H](CO)[C@@H](O)[C@H](N)[C@H]1O [Amikacin hydrate]
active: [1] 0.922 | [2] 0.122
inactive: Shigella flexneri 0.985 | Vibrio cholerae 1.01 | P. vulgatus RND KO 1.02 | P. vulgatus WT 1.04 | [3] 1 | [4] 0.995

C[C@H]1O[C@@H](O[C@H]2[C@@H](O)C[C@H](O[C@H]3[C@@H](O)C[C@H](O[C@H]4CC[C@@]5(C)[C@H](CC[C@@H]6[C@@H]5C[C@@H](O)[C@]5(C)[C@@H](C7=CC(=O)OC7)CC[C@]65O)C4)O[C@@H]3C)O[C@@H]2C)C[C@H](O)[C@@H]1O [Digoxin]
inactive: [1] 0.978 | Shigella flexneri 0.945 | Vibrio cholerae 0.973 | [2] 0.993 | P. vulgatus RND KO 0.985 | P. vulgatus WT 1.01 | [3] 0.987 | [4] 0.995

CC1=C(C(=O)O)N2C(=O)[C@@H](NC(=O)[C@H](N)c3ccc(O)cc3)[C@H]2SC1 [Cefadroxil]
inactive: [1] 0.979 | Shigella flexneri 0.937 | Vibrio cholerae 0.967 | [2] 0.997 | P. vulgatus RND KO 1.01 | P. vulgatus WT 1 | [3] 0.996 | [4] 0.982

CC(N)(Cc1ccc(O)c(O)c1)C(=O)O (stereo not given) [(L) Methyldopa]
inactive: [1] 1.01 | Shigella flexneri 1.01 | Vibrio cholerae 1.01 | [2] 0.973 | P. vulgatus RND KO 1.03 | P. vulgatus WT 1.05 | [3] 1.01 | [4] 1.01

NC(=O)N/N=C/c1ccc([N+](=O)[O-])o1 [Nitrofural]
inactive: P. vulgatus WT 0.254 | [3] 0.902 | [4] 0.818
active: [1] 0.713 | Shigella flexneri 0.154 | Vibrio cholerae 0.01 | [2] 0.875 | P. vulgatus RND KO 0.0943

CC(C)CC(=O)N[C@H](C(=O)N[C@H](C(=O)N[C@@H](CC(C)C)[C@@H](O)CC(=O)N[C@@H](C)C(=O)N[C@@H](CC(C)C)[C@@H](O)CC(=O)O)C(C)C)C(C)C [Pepstatin A]
inactive: [1] 1.01 | Shigella flexneri 1.03 | Vibrio cholerae 1.04 | [2] 1 | P. vulgatus RND KO 1.02 | P. vulgatus WT 1.05 | [3] 1.01 | [4] 0.988

CC[C@H](C)C(=O)O[C@H]1CCC=C2C=C[C@H](C)[C@H](CC[C@@H]3C[C@@H](O)CC(=O)O3)[C@H]21 [Mevastatin]
inactive: [1] 1 | Shigella flexneri 1.01 | Vibrio cholerae 1.02 | [2] 0.974 | P. vulgatus RND KO 0.952 | P. vulgatus WT 0.989 | [3] 1.01 | [4] 0.922

CN1CCCN=C1/C=C/c1cccs1 [Pyrantel tartrate]
inactive: [1] 0.999 | Shigella flexneri 0.995 | Vibrio cholerae 1.01 | [2] 1.01 | P. vulgatus RND KO 1.01 | P. vulgatus WT 0.982 | [3] 1.01 | [4] 1

COc1ccc2[nH]cc(CCNC(C)=O)c2c1 [Melatonin]
inactive: [1] 0.987 | Shigella flexneri 0.972 | Vibrio cholerae 0.997 | [2] 0.992 | P. vulgatus RND KO 0.988 | P. vulgatus WT 1 | [3] 0.996 | [4] 0.996

CC(C)(Oc1ccc(CCNC(=O)c2ccc(Cl)cc2)cc1)C(=O)O [Bezafibrate]
inactive: [1] 0.976 | Shigella flexneri 0.959 | Vibrio cholerae 0.988 | [2] 0.994 | P. vulgatus RND KO 0.976 | P. vulgatus WT 1 | [3] 0.998 | [4] 0.99

C#C[C@]1(O)CC[C@H]2[C@@H]3CCC4=CC(=O)CC[C@@H]4[C@H]3CC[C@@]21C [Norethindrone]
inactive: [1] 1.01 | Shigella flexneri 0.977 | Vibrio cholerae 0.996 | [2] 0.988 | P. vulgatus RND KO 0.997 | P. vulgatus WT 1.03 | [3] 1.01 | [4] 0.993

CC(C)(Oc1ccc(Cl)cc1)C(=O)O [Clofibric acid]
inactive: [1] 0.995 | Shigella flexneri 1 | Vibrio cholerae 0.986 | [2] 0.996 | P. vulgatus RND KO 0.998 | P. vulgatus WT 1.01 | [3] 0.996 | [4] 1

C=CC(N)CCC(=O)O (stereo not given) [Vigabatrin hydrochloride]
inactive: [1] 1.02 | Shigella flexneri 1.02 | Vibrio cholerae 1.01 | [2] 0.997 | P. vulgatus RND KO 1.01 | P. vulgatus WT 1.06 | [3] 1.03 | [4] 0.992
